Inconclusive results are not listed. Active and inactive are the calls of the source. Calls come from the whole dose curve; as a rule, active = well fitted inhibition curve with a large enough effect; inconclusive = small, poorly fitted or top-dose-only effect; inactive = flat fitted curve, though single readings scatter.
Legend:
[1] = system: CRL-7250; assay: Cytotoxic Profiling of Annotated Libraries Using Quantitative High-Throughput Screening (AID 1296008); conditions: Five cell lines viability, CellTiter-Glo ATP luminescence, 48-72 h; max response: active compounds read low; for max response: % is set by controls: 0 for no effect and ±100 for the full control effect
Outline: (§1)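 Cytotoxicity was measured as CellTiter-Glo ATP luminescence, read after 10 min at room temperature. Compound treatment of the cells lasted 48 or 72 hr at 37 degrees Celsius in a qHTS format.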

[2] = system: HEK293; assay: as above; conditions: Five cell lines viability, CellTiter-Glo ATP luminescence, 48-72 h; max response: active compounds read low
Outline: as §1

[3] = system: HaCat; assay: as above; conditions: Five cell lines viability, CellTiter-Glo ATP luminescence, 48-72 h; max response: active compounds read low
Outline: as §1

[4] = system: KB-3-1; assay: as above; conditions: Five cell lines viability, CellTiter-Glo ATP luminescence, 48-72 h; max response: active compounds read low
Outline: as §1

[5] = system: NIH3T3; assay: as above; conditions: Five cell lines viability, CellTiter-Glo ATP luminescence, 48-72 h; max response: active compounds read low
Outline: as §1

[6] = system: HACAT; assay: qHTS assay to identify novel small-molecules to repurpose for Merkel cell carcinoma treatment (AID 1296009); conditions: MCC and control cell lines, CellTiter-Glo viability, 72 h; at 44.8 µM (top of the series) unless noted
Outline: (§2)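 Cell viability measured by CellTiter-Glo following 72 hr compound treatment at 37 degree celsius, with NPC and MIPE libraries tested in 8- and 11-point concentration series.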

[7] = system: NIH3T3; assay: as above; conditions: MCC and control cell lines, CellTiter-Glo viability, 72 h; at 44.8 µM (top of the series) unless noted
Outline: as §2

Measured: max response
Note: nearly all actives have a fitted effect of over 60% in size.

C=C1[C@H](OC(C)=O)[C@H]2[C@@H](OC(C)=O)C(C)C[C@]2(OC(C)=O)C(=O)[C@H](C)/C=C/C(C)(C)C(=O)[C@H](OC(=O)C(C)C)[C@H]1OC(C)=O (some centres not stated)
inactive: [1] 2.65% | [2] -3.57% | [3] | [4] | [5] | [6] inactive [at 17.4 µM] | [7] inactive [at 17.4 µM]

CCC/C=C/C=C/C1CC(O)C(O)C(=O)C1CO (configuration not stated)
inactive: [1] | [2] -5.36% | [3] | [4] | [5] | [6] | [7]

Nc1ccc(-n2nc(C(F)(F)F)cc2C(F)(F)F)cc1
inactive: [1] 1.57% | [2] -3.16% | [3] | [4] 7.09% | [5] | [6] | [7]

CC12CC(c3ccoc3)OC(=O)C1CCC1(C)C2CCC(O)C1(C)O (configuration not stated)
inactive: [1] | [2] 0.137% | [3] | [4] 6.59% | [5] | [6] | [7]

Cc1ccc(-c2c(-c3nn(C)c4ncnc(N5CC[C@H](N6CCCCC6)C5)c34)cnn2C)cc1
inactive: [1] -0.469% | [2] -5.54% | [3] | [4] -0.872% | [5] | [6] | [7]

C=C1CC[C@@]2(OC1)O[C@H]1CC3[C@@H]4CC=C5C[C@H](O[C@H]6OC[C@@H](O)C(O)[C@@H]6O[C@@H]6O[C@@H](C)[C@H](O)[C@@H](O[C@@H]7O[C@H](CO)[C@@H](O)[C@H](O)[C@H]7O)[C@H]6O)C[C@@H](O)[C@]5(C)C4CC[C@]3(C)[C@H]1[C@@H]2C (some centres not stated)
inactive: [1] 3.7% | [2] -14.3% | [3] | [4] -1.49% | [5] | [6] inactive [at 9.27 µM] | [7] inactive [at 9.27 µM]

CC(=O)O[C@@H]1[C@@H](O)[C@H](C)O[C@@H](O[C@H]2[C@@H]3C=CO[C@@H](O[C@@H]4O[C@H](CO)[C@@H](O)[C@H](O)[C@H]4OC(C)=O)[C@@H]3[C@@]3(CO)O[C@@H]23)[C@@H]1OC(=O)/C=C/c1ccc(O)cc1
inactive: [1] 0.704% | [2] 2.14% | [3] | [4] | [5] | [6] inactive [at 17.4 µM] | [7] inactive [at 17.4 µM]

CC1(C)CC[C@]2(C(=O)O)CC[C@]3(C)C(=CCC4[C@@]5(C)C[C@H](O)[C@H](O[C@@H]6O[C@H](CO)[C@@H](O)[C@H](O)[C@H]6O)[C@@](C)(CO)C5[C@H](O)C[C@]43C)[C@@H]2C1 (some centres not stated)
inactive: [1] 3.07% | [2] 0.861% | [3] | [4] 3.96% | [5] | [6] inactive [at 17.4 µM] | [7] inactive [at 17.4 µM]

CNC(C)C(=O)NC(C(=O)N1CCCC1C(=O)Nc1cccc2ncccc12)C(C)C (configuration not stated)
inactive: [1] | [2] 4.04% | [3] | [4] 2.7% | [5] | [6] | [7]

Cc1occc(=O)c1O[C@@H]1O[C@H](CO)[C@@H](O)[C@H](O)[C@H]1O
inactive: [1] -1.36% | [2] 2.23% | [3] | [4] | [5] | [6] | [7]

CNC(=O)c1ccc2c(c1)CCO[C@H]2CCN1CCN(c2ccc(C(N)=O)cc2)CC1
inactive: [1] 0.998% | [2] 3.1% | [3] | [4] -1.44% | [5] | [6] | [7]

Cc1ccccc1-n1nc(-c2c(-c3ccc(F)cc3)nn3c2NC[C@@H](CO)C3)ccc1=O
inactive: [1] 1.82% | [2] -7.72% | [3] | [4] 1.64% | [5] | [6] | [7]

C=C(C)[C@@H]1CC[C@]2(C(=O)O)CC[C@]3(C)C(CCC4[C@]5(C)C(CC[C@]43C)C(C)(C)[C@@H](O)[C@@H]5C(=O)O)C12 (some centres not stated)
inactive: [1] | [2] -0.322% | [3] | [4] | [5] | [6] inactive [at 17.4 µM] | [7] inactive [at 17.4 µM]

Nc1c(-c2ccccc2)nc(Cl)c2c(O)n[nH]c(=O)c12
inactive: [1] | [2] -7.38% | [3] | [4] 9.61% | [5] | [6] | [7]

CC1CC(=O)C2C(O)(C1)CC(O)C13OC1c1c(O)cccc1C(=O)C23O (configuration not stated)
inactive: [1] | [2] -12.4% | [3] | [4] 3.15% | [5] | [6] | [7]

C/C=C/C=C/C(O)=C1/C(=O)[C@]2(C)C3/C(=C(O)/C=C/C=C/C)C(=O)C4(C)C1[C@]1(C)O[C@@]4(O)[C@@]3(C)O[C@@]12O
inactive: [1] | [2] 2.27% | [3] | [4] 0.929% | [5] | [6] inactive [at 17.4 µM] | [7] inactive [at 17.4 µM]

O=C(O)c1ccc(NC(=O)[C@H](CC2CCCC2)n2cnc(C(F)(F)F)c2)nc1
inactive: [1] -11.6% | [2] -11% | [3] | [4] | [5] | [6] | [7]

COc1cc2c(cc1O)CC(O)(CO)C(CO)C2c1ccc(OC2OC(CO)C(O)C(O)C2O)c(OC)c1 (configuration not stated)
inactive: [1] | [2] -0.898% | [3] | [4] | [5] | [6] inactive [at 17.4 µM] | [7] inactive [at 17.4 µM]

CC1C(=O)OCC2=CC[N+]3([O-])CCC(OC(=O)C(C)(O)C1(C)O)C23 (configuration not stated)
inactive: [1] 2.6% | [2] 3.51% | [3] | [4] 7.03% | [5] | [6] | [7]

C/C1=C\CC[C@]2(C)O[C@H]2C(=O)c2c(C)coc2C1
inactive: [1] 1.23% | [2] -1.35% | [3] | [4] -3.14% | [5] | [6] | [7]

CC(=O)OC[C@]12[C@@H](OC(=O)c3ccoc3)C[C@@H]3[C@@H](OC(C)=O)[C@]1(OC3(C)C)[C@@](C)(O)C[C@H](OC(=O)c1ccoc1)[C@@H]2OC(=O)c1ccoc1
inactive: [1] -3.29% | [2] -2.85% | [3] | [4] 2.58% | [5] | [6] inactive [at 17.4 µM] | [7] inactive [at 17.4 µM]

C=C1CCC2C(C)(C)CC(=O)CC2(C)C1CCC(C)CCO (configuration not stated)
inactive: [1] -5.3% | [2] 1.61% | [3] | [4] 0.95% | [5] | [6] | [7]

C=CC(C)(C)C12Nc3c(ccc4c3OC(C)(C)C=C4)C1(O)CC1C(=O)N3CCCC3C(=O)N12 (configuration not stated)
inactive: [1] 0.0002% | [2] -7.42% | [3] | [4] | [5] | [6] inactive [at 17.4 µM] | [7] inactive [at 17.4 µM]

CC(C)C1CCC(C(=O)N[C@@H](Cc2ccccc2)C(=O)O)CC1 (some centres not stated)
inactive: [1] | [2] 3.42% | [3] | [4] | [5] | [6] | [7]

CC(C)(O)C1CC=C(C(=O)OC[C@H]2O[C@@H](OC(=O)C3=CCC(C(C)(C)O)CC3)[C@H](O)[C@@H](O)[C@@H]2O)CC1 (some centres not stated)
inactive: [1] 3.51% | [2] 1.77% | [3] | [4] 9.42% | [5] | [6] inactive [at 17.4 µM] | [7] inactive [at 17.4 µM]

CN1CCCC1Cc1c[nH]c2ccc(CCS(=O)(=O)c3ccccc3)cc12 (configuration not stated)
inactive: [1] | [2] -7.1% | [3] | [4] 7.71% | [5] | [6] | [7]

OC[C@H]1O[C@@H](OCCc2ccccc2)[C@H](O[C@@H]2OC[C@@H](O)[C@H](O)[C@H]2O)[C@@H](O)[C@@H]1O
inactive: [1] | [2] 4.26% | [3] | [4] 9.19% | [5] | [6] inactive [at 17.4 µM] | [7] inactive [at 17.4 µM]

COc1cc(CO)ccc1O[C@@H]1O[C@H](CO)[C@@H](O)[C@H](O)[C@H]1O
inactive: [1] -0.424% | [2] -18.7% | [3] | [4] 5.53% | [5] | [6] | [7]

C=CC(C)(O)CC/C=C(\C)C1CC=C(C)C(=O)O1 (configuration not stated)
inactive: [1] | [2] -4.28% | [3] | [4] 2.69% | [5] | [6] | [7]

C[C@@H]1O[C@@H](O[C@H]2[C@@H]3C=CO[C@@H](O[C@@H]4O[C@H](CO)[C@@H](O)[C@H](O)[C@H]4O)[C@@H]3[C@@]3(CO)O[C@@H]23)[C@H](O)[C@H](OC(=O)/C=C/c2ccc(O)c(O)c2)[C@H]1O
inactive: [1] 2.8% | [2] 1.13% | [3] | [4] -0.915% | [5] | [6] inactive [at 17.4 µM] | [7] inactive [at 17.4 µM]

O=C(OCC1=C[C@@H](O)[C@@H]2C=CO[C@@H](O[C@@H]3O[C@H](CO)[C@@H](O)[C@H](O)[C@H]3O)[C@H]12)c1ccc(O)cc1
inactive: [1] -4.11% | [2] 1.2% | [3] | [4] 1.69% | [5] | [6] inactive [at 17.4 µM] | [7] inactive [at 17.4 µM]
